Experimental data as given in the supplement of paper PMC6555819.

Tests used:
Assay in all cases: PBM binding z-score (relative to random genomic background probes); higher = stronger binding; sequences stand for … in GC…GCGATTGACAGCGTAGAATGAAGG
[1] = system: FXR:RXRa (NR concentration 270 nM, RXRa partner concentration 90 nM)
Summary of the method: (§1)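 Each nuclear receptor dimer, without ligand, was incubated for 1 h on custom Agilent 4×180K protein-binding microarrays. Binding was detected with antibodies against each partner (one per run), and scanned fluorescence was regression-normalized. The binding z-scores are referenced to random human genomic background probes.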

[2] = system: LXRa:RXRa (NR concentration 270 nM, RXRa partner concentration 90 nM)
Summary of the method: as §1

[3] = system: LXRa homodimer (NR concentration 270 nM)
Summary of the method: as §1

[4] = system: LXRb:RXRa (NR concentration 270 nM, RXRa partner concentration 90 nM)
Summary of the method: as §1

[5] = system: LXRb homodimer (NR concentration 270 nM)
Summary of the method: as §1

[6] = system: PPARa:RXRa (NR concentration 270 nM, RXRa partner concentration 90 nM)
Summary of the method: as §1

[7] = system: PPARg:RXRa (NR concentration 180 nM, RXRa partner concentration 90 nM)
Summary of the method: as §1

[8] = system: PPARg:RXRa 270nM:90nM, anti-RXR (NR concentration 270 nM, RXRa partner concentration 90 nM)
Summary of the method: as §1

[9] = system: PPARg:RXRa 30nM:10nM, anti-RXR (NR concentration 30 nM, RXRa partner concentration 10 nM)
Summary of the method: as §1

[10] = system: PPARg:RXRa 90nM:30nM, anti-RXR (NR concentration 90 nM, RXRa partner concentration 30 nM)
Summary of the method: as §1

[11] = system: PPARg:RXRa DBDmut IVT, anti-RXR (DBD mutation: RXRa K156A/R161A, NR concentration 270 nM, RXRa partner concentration 90 nM)
Summary of the method: as §1

[12] = system: PPARg:RXRa IVT, anti-PPARg (NR concentration 270 nM, RXRa partner concentration 90 nM)
Summary of the method: as §1

[13] = system: PPARg DBDmut:RXRa IVT, anti-PPARg (DBD mutation: PPARg1 K132A/R137A, NR concentration 270 nM, RXRa partner concentration 90 nM)
Summary of the method: as §1

[14] = system: PPARg DBDmut IVT, anti-PPARg (DBD mutation: PPARg1 K132A/R137A, NR concentration 270 nM)
Summary of the method: as §1

[15] = system: PPARg homodimer (NR concentration 180 nM)
Summary of the method: as §1

[16] = system: PXR:RXRa (NR concentration 270 nM, RXRa partner concentration 90 nM)
Summary of the method: as §1

[17] = system: PXR homodimer (NR concentration 270 nM)
Summary of the method: as §1

[18] = system: RARa:RXR (NR concentration 270 nM, RXRa partner concentration 90 nM)
Summary of the method: as §1

[19] = system: RARa homodimer (NR concentration 270 nM)
Summary of the method: as §1

[20] = system: RARb:RXRa (NR concentration 270 nM, RXRa partner concentration 90 nM)
Summary of the method: as §1

| Sequence | PBM binding z-score [1] | PBM binding z-score [2] | PBM binding z-score [3] | PBM binding z-score [4] | PBM binding z-score [5] | PBM binding z-score [6] | PBM binding z-score [7] | PBM binding z-score [8] | PBM binding z-score [9] | PBM binding z-score [10] | PBM binding z-score [11] | PBM binding z-score [12] | PBM binding z-score [13] | PBM binding z-score [14] | PBM binding z-score [15] | PBM binding z-score [16] | PBM binding z-score [17] | PBM binding z-score [18] | PBM binding z-score [19] | PBM binding z-score [20] |
| --- | --- | --- | --- | --- | --- | --- | --- | --- | --- | --- | --- | --- | --- | --- | --- | --- | --- | --- | --- | --- |
| CGAACGAGGGCAAGAGTTGATAGCAAATGCCGAT | 0.442 | 0.206 | -0.493 | 0.236 | -0.921 | 1.52 | 2.3 | 2.48 | 0.687 | 1.92 | 3.38 | 2.22 | 0.196 | -0.307 | 0.163 | 0.404 | -0.197 | 0.316 | -0.216 | 2.38 |
| CAAACTAGGTCAAGGTCAAACTCGGTTTGTGCCA | 7.27 | 5.63 | 4.45 | 4.69 | 1.71 | 6.2 | 9.59 | 7.65 | 6.72 | 7.91 | 7.83 | 8.72 | 1.79 | 1.1 | 2.32 | 5.44 | 2.6 | 5.03 | 1.19 | 5.27 |
| AATACAGGGTCACTAGGCCACAGTAGGTACGAAT | 6.38 | 4.76 | 1.17 | 4.02 | 1.04 | 6.17 | 8.82 | 7.43 | 4.24 | 6.72 | 4.65 | 6.73 | 4.31 | 2.11 | 3.96 | 3.36 | 0.57 | 4.14 | 1.37 | 4.27 |
| CGAACTAGGTCATGCAGGACAGTGAATACATTGA | 3.87 | 2.17 | 0.149 | 1.88 | -0.2 | 4.66 | 7.65 | 6.21 | 3.69 | 5.66 | 8.05 | 8.18 | 3.1 | 1.2 | 1.1 | 1.34 | 0.687 | 1.97 | 0.243 | 3.92 |
| CGTCAAAATTCAACTAAGGTAACGTAAAGCACGC | 0.963 | 0.314 | 0.303 | 0.543 | 0.0502 | 0.568 | 0.569 | 0.127 | -0.0256 | 0.246 | -0.174 | 0.543 | 0.555 | 1.22 | -0.0431 | 0.326 | 0.413 | 1.71 | 1.69 | 0.577 |
| ATGTCTAGGTAACAAGTTCAGTGAAAGAGAGGAC | 0.658 | 0.774 | 0.395 | 0.727 | 0.845 | 1.28 | 1.06 | 1.07 | 0.33 | 1.12 | 2.05 | 2.17 | 1.24 | 0.999 | 0.836 | 1.69 | 1.68 | 0.876 | 0.818 | 1.56 |
| TCTCGGTGGACACGAAGGTCAGAGCTTTCCAGAG | 0.952 | 0.962 | 0.157 | 1.36 | -0.833 | 2.04 | 0.78 | 2.38 | 2.3 | 2.3 | 1 | 0.976 | -1.18 | -1.31 | 0.842 | 1.38 | -0.107 | 1.55 | -0.711 | 2.57 |
| ATCGAAAGGTCTTGAGGTGAGTATACAGAAAGGC | 0.305 | 0.206 | -0.36 | 0.394 | -0.0662 | 1.68 | 1.15 | 0.897 | 0.286 | 0.647 | -0.431 | 1.56 | 0.61 | 0.602 | 0.325 | 0.409 | -0.368 | 1.43 | 0.103 | 2.13 |
| CTACCCAGGTGAACAAGGTCGTTGATTACTATTC | 0.858 | 0.806 | 0.13 | 1.4 | -0.485 | 1.99 | 0.957 | 0.672 | 0.076 | 0.194 | 1.84 | 2.27 | 0.299 | -0.0404 | 0.541 | 2.03 | 0.96 | 1.61 | 0.91 | 1.29 |
| TAGCCTAGGTCATGCGGGCAAGTATAGTGTCGGC | 4.44 | 3.3 | 0.517 | 1.94 | -0.137 | 3.73 | 2.32 | 2.59 | 0.322 | 1.54 | 1.66 | 3.02 | 0.235 | -0.248 | 1.39 | 1.45 | -0.333 | 2.21 | 0.228 | 3.83 |
| GCAGACAGGTGAAACGCAGGTAACACAGGGTGGC | -0.0327 | -0.0189 | -0.439 | -0.317 | -1.1 | 0.885 | 0.859 | 0.128 | -0.52 | -0.381 | 0.623 | 0.202 | 0.00158 | -0.396 | -0.0973 | 0.067 | -0.211 | 0.594 | -0.376 | 0.622 |
| GCTAGTTGGTCAGTAAAAGGTCACTCACCGGTCG | 2.88 | 3.91 | 4.1 | 3.49 | 0.861 | 3.87 | 1.93 | 4.19 | 1.77 | 3.49 | 1.28 | 2.47 | -0.335 | 0.0493 | 3.31 | 4.53 | 0.779 | 5.19 | 1.56 | 4.12 |
| TAGCCTAGGTCAGATCGTGCCAGTATACGCTATA | 1.53 | 1.21 | -0.412 | 1.06 | 0.00468 | 1.91 | 0.806 | 0.67 | 0.0687 | 0.244 | 0.562 | 1.66 | 0.149 | -0.175 | -0.159 | 0.82 | -0.569 | 1.23 | -0.542 | 3.18 |
| CAAACTAGGACAAAGGTCAAAGTCGAGCCAACCA | 6.31 | 6.08 | 4.5 | 5.58 | 2.61 | 7 | 12.1 | 10.6 | 10.9 | 11.9 | 6.48 | 7.54 | 2.91 | 1.8 | 4.89 | 5.62 | 2.1 | 6.43 | 3.25 | 4.8 |
